# Hits are enriched below; roughly 2.2% of the tested compounds scored in any of these assays.
# TDP43 rescue: rescues yeast growth from TDP-43 toxicity | TDP-43 expressing yeast growth rescue, BacTiter-Glo, 24 h | Potency, µM (series often up to 46.1 µM), without a hit: top-dose growth rescue (activation), most hits filed as activators | 1.8% of 410,000 active | AID 652104; also: % of control where 0% means no effect; nearly all actives have a fitted effect of over 50% in size
#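 Yeast cells expressing TDP-43 under galactose induction are exposed to compounds for 24 hr at 30 deg C. BacTiter-Glo luminescence measures growth, so protective compounds score as activators.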
# FUS yeast rescue: FUS proteinopathy suppression in yeast. S. cerevisiae FUS-expressing, growth rescue, OD600, 24 h. Potency, µM (doses to about 76.6 µM), hits mostly activators. 0.24% of 390,000 active. AID 1347120;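 also: plate controls were DMSO vehicle for no effect and reference control for full effect; nearly all actives have a fitted effect of over 55% in size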
#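 Galactose (2%) drives FUS expression in yeast precultured in raffinose; seeding density OD 0.005. Test compounds incubated 24hr at 30C and 99% humidity before absorbance at 600 nm was measured.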
# aSyn rescue: alpha-synuclein toxicity inhibition in yeast. Yeast expressing alpha-synuclein, growth rescue, BacTiter-Glo, 24 h. Potency, µM (series often up to 46.1 µM), for the others: at the top dose growth rescue (activation), actives largely listed as activators. 0.14% of 370,000 active. AID 652106; also: % of control where 0% means no effect; nearly all actives have a fitted effect of over 65% in size
#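 Rescue of yeast growth: cells expressing toxic alpha-synuclein, induced in galactose at OD600 0.02, incubated with compound 24 h at 30 C. ATP luminescence quantified growth; inhibitors of toxicity appear as activators.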
# Abeta yeast res: compounds reversing amyloid beta toxicity in yeast | 0.063% of 410,000 active | AID 1347071 | Potency, µM (highest dose often 46.1 µM), most hits filed as activators | yeast expressing A-beta42, growth rescue, OD600, 48 h; response scale: 0% DMSO, 100% iron-clioquinol control; also: nearly all actives have a fitted effect of over 55% in size
#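 Growth rescue measured by 600 nm absorbance after 48 h yeast culture at 30 C with compound. Values normalized between DMSO and an equimolar ferric chloride plus clioquinol control.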
# Mito fusion act: mitochondrial division inhibition or fusion activation; S. cerevisiae fusion-defective mutant growth rescue, CellTiterGlo 48 h; Potency, µM (top dose mostly 46.1 µM), inactives show at the top dose growth rescue (activation), hits mostly activators; 0.23% of 320,000 active; AID 485298; also: % of control where 0% means no effect; nearly all actives have a fitted effect of over 45% in size
#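 Temperature-sensitive fusion-defective S. cerevisiae (e.g. fzo1-1, mgm1-5) were grown with compound in YPEG medium (3% ethanol, 3% glycerol) for 48 hours at 37C. Growth rescue was measured as viability by CellTiterGlo luminescence after 10 minutes at ambient.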
# The depositor's hits bear a star; i = inactive; ? = inconclusive; / = no result shown; ! = not confirmed by another sample; [ ] = another dose, or the depositor's remark. Calls follow the shape of the dose curve; as a rule, active = well fitted curve in the direction sought with a large enough effect; inconclusive = small, poorly fitted or top-dose-only effect, or another doubt; inactive = no such curve, though single readings can be large; an effect the other way counts as inactive or inconclusive. Potency is read from the fitted curve at half-maximal effect.
SMILES,TDP43 rescue,FUS yeast rescue,aSyn rescue,Abeta yeast res,Mito fusion act
Cc1nc(Nc2ccccc2)sc1C(=O)c1ccc(F)cc1,22µM*,i,0%,i,-102%
Cc1cccc(Cc2c(C)nc3c(C(=O)NCc4ccco4)cnn3c2C)c1,5%,13µM*,10%,i,2%
Cn1c(=O)c2c(-c3ccccc3Br)n(C(C)(C)C)cc2n(C)c1=O,14%,i,/,i,/
Cc1ccc(C23CC4CC(CC(NC(=O)NC(C)(C)CO)(C4)C2)C3)cc1,22µM*,i,/,i,?
Cc1ccc2nc(-c3cccc(Br)c3)cc(C(=O)NC3=NCCS3)c2c1,20µM*,i,-26%,i,23%
CC(C)CCn1c(/C=C/c2ccccc2)nc2ccccc21,14µM*,i,/,i,/
COc1ccc(C(=O)NC(=S)NNC(=O)c2c(-c3ccccc3)noc2C)cc1OC,-14%[1.82 µM],i,?,11µM*,-10%
Clc1ccc2nc(-c3ccccc3)c(Cc3ccccc3)n2c1,0%,i,-22%,i,/
Cc1cccc(N(CC(=O)NCCSCc2ccc(Cl)cc2)S(C)(=O)=O)c1C,16µM*,i,/,?,/
CCOc1cc(/C=C2\C(=O)ON=C2c2ccccc2)ccc1OC,13µM*,i,15%,i,-2%
CC(=O)Nc1ccc(C(=O)N2CCCCC2c2cc(C(=O)Nc3cccc4c3CCCC4)no2)cc1 (stereo not given),?,?,16%,i,/
O=C(Nc1nnc(-c2ccco2)s1)C1CCCCC1,-15%,i,-4%,i,1%
Oc1ccc(-c2c(C3=CCCCC3)sc3ccccc23)cc1,20µM*,i,-46%,i,-11%
CN(C)/[N+]([O-])=N\Oc1cc(OC(=O)c2ccc(N)cc2)c([N+](=O)[O-])cc1[N+](=O)[O-],/,/,-32%,/,/
N/C(=N\OC(=O)c1cc([N+](=O)[O-])ccc1Cl)c1cccnc1,13µM*,i,-3%,i,-3%
Cc1nc2ccccc2n1C(=O)c1ccccc1[N+](=O)[O-],20µM*,/,-1%,i,7%
CCOc1ccc(C(=O)CCC(=O)Nc2ccccc2C)cc1,?,i,8%,i,0%
CC(C)n1c(SCC(=O)Nc2ccc(F)cc2)nc2c(oc3ccccc32)c1=O,20µM*,i,/,i,/
Clc1ccc(Cl)c2sc(N3CCCC3)nc12,7.1µM*,i,19%,i,2%
C=C1C(=O)[C@]23C[C@H]1CCC2[C@@]1(C)C(C[C@@H]3O)[C@](C)(C(=O)OC)CC[C@@H]1O (stereo not given in full),3.2µM*,i,-51%,i,/
O=C(Nc1cccc(-c2csc(Nc3ccc(Cl)cc3)n2)c1)c1ccccc1,?,?,-24%,i,-76%
O=C(N/N=C1/C(=O)c2cccc3cccc1c23)c1ccc(Cl)cc1,18µM*,i,?,?,4%
COc1cc2c(NC3CCN(C)CC3)nc(N3CCCN(C)CC3)nc2cc1OCC1CCCCN1 (stereo not given),/,/,9%,/,/
Cc1ccc(NC(=O)Cn2c(SCc3ccc(F)cc3)nc3cccnc32)cc1F,11%,i,/,i,/
C=CCNC(=S)NN=C1CCCCCCC1,-3%,i,-8%,8.9µM*,-5%
SMILES,TDP43 rescue,FUS yeast rescue,aSyn rescue,Abeta yeast res,Mito fusion act
CCCCn1nnc(NC(=S)NC(=O)c2cccs2)n1,35µM*,/,-15%,i,2%
O=C(COCc1cc(-c2ccc3c(c2)OCO3)on1)N1CCN(c2cccc(C(F)(F)F)c2)CC1,35µM*!,i,19%,i,15%
CCSc1nnc(NC(=O)CCn2c(=O)oc3ccccc32)s1,-4%,i,-7%,i,2%
Cn1ccc2c(-c3ccc(CO)cc3)cc3c(c21)C1CCC3O1 (stereo not given),12%,i,?,i,/
COc1ccc(C(=O)O/N=C(\C)c2cnccn2)cc1,18µM*,i,8%,i,7%
COc1ccc(Nc2nc(N)nc(CSC(=S)N3CCCCC3)n2)cc1,20%,i,2%,i,-3%
Cc1cc(C)c(COc2ccc(/C=N/n3c(C)n[nH]c3=S)cc2)c(C)c1,20µM*,i,1%,?,3%
CN(C(=O)CSc1nc2ccc(NC(=O)c3ccco3)cc2s1)c1ccccc1,22%,?,/,i,/
COc1ccccc1NC(=O)c1nc(S(=O)(=O)Cc2ccccc2)ncc1Cl,-9%,i,4%,i,-15%
CCOC(=O)C(=O)N1CCN(c2nc(-c3ccc(Cl)cc3)cs2)CC1,?,i,-4%,i,10%
CCOC(=O)c1ccc(S(=O)(=O)Nc2cc(C(C)(C)C)no2)cc1,13µM*,i,18%,i,3%
ON=C1c2ccccc2-c2ccc(O)cc21,0%,/,6%,i,/
O=S(=O)(NCCc1csc(-c2cccnc2)n1)c1cccs1,20%,i,-12%,?,1%
COc1ccc(-c2nc(CSCC(=O)NCc3ccccc3Cl)c(C)o2)cc1OC,25µM*,i,/,i,/
Cc1ccc(C(=O)Nc2cccc(NC(=O)c3ccc(C)o3)n2)o1,7.9µM*,i,-15%,i,-3%
CC(C)(C)C(=O)N1CCC[C@H]1C(O)(c1ccccc1)c1ccccc1,-1%,i,2%,i,35µM*
CCOC(=O)c1c(C)[nH]c(C)c1S(=O)(=O)NCC(=O)Nc1cccc(C(F)(F)F)c1,24%,i,/,i,/
COC(=O)c1sc(NC(=O)COc2c(C)cccc2C)nc1C,20µM*,i,10%,i,17%
CC(C)Oc1ccc(C2CC(=O)N(C)C2=O)cc1 (stereo not given),17%,i,-1%,i,-2%
C#CCn1c(S(=O)(=O)Cc2ccc(OC)cc2)nc(-c2ccccc2)c1-c1ccccc1,-23%,25µM*,-10%,i,0%
COC(=O)[C@]12C[C@H](CC(=O)NCc3ccccc3)C(=O)N(Cc3ccc(Cl)cc3Cl)C1=C[C@H](C(C)(C)C)O[C@@H]2C,/,i,/,/,/
CCCn1nc(C(=O)NC2CC2)c2ccccc2c1=O,9%,i,0%,i,1%
Cc1ccc(-n2cc(-c3ccccc3)c3c(NC4CCCC4)ncnc32)cc1,35µM*,i,/,i,/
O=C(O)c1[nH]c2ccc([N+](=O)[O-])cc2c1-c1ccccc1,-14%,i,-8%,?,6%
CCOC(=O)N1CCN(C(=O)c2ccc3nc(-c4ccccc4)c(-c4ccccc4)nc3c2)CC1,18µM*,?,4%,i,?
CC(C)(C)OC(=O)NCc1ccccc1/C=C/S(=O)(=O)NCc1ccccc1,/,i,/,/,/

# Screens (PubChem BioAssay)
